Compound activity as filed in PubChem BioAssay.
Sampled rows, rich in hits. Any-hit rate of the full collection: about 2.6%.
TCR-CD3 inh: inhibitors of human TCR-CD3 interaction; TAMRA-labeled TCR probe fluorescence, biochemical; inhibition, % at 9.4 µM; 360,000 compounds, 0.37% hits;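 note: recombinant mutant TCR 2C K166C tagged with TAMRA read by polarization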
SIAE inh: blocks human sialic acid acetylesterase. SIAE FP-Rh probe binding, fluorescence polarization. 370,000 compounds, 0.69% hits. inhibition, % at 9.66 µM;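 active = inhibition above a cutoff: mean of compounds within the control limits plus 3 SD of those, cut at about 17% in these data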
Fam108B inh: blocks mouse Fam108B hydrolase in RBBP9 counter-screen | recombinant Fam108B, FP-Rh probe fluorescence polarization | inhibition, % at 9.51 µM | 300,000 compounds, 0.33% hits;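 active = inhibition above the screen mean inhibition plus 3 SD, computed separately per campaign, cut at about 18% in these data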;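 note: inhibitors lower polarization as less probe binds the enzyme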
PRMT1 inh: blocks human protein arginine methyltransferase 1; Q99873; recombinant PRMT1, activity-based probe fluorescence polarization; inhibition, % at 2.79 µM; 370,000 compounds, 1.3% hits; AID 652257;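 active = inhibition above about 21% made by adding two undisclosed values, limit read from the data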
PME-1 inh: PME-1 (human) inhibition. Q9Y570. recombinant PME-1, FP-Rh probe fluorescence polarization. 320,000 compounds, 0.53% hits. inhibition, % at 5.9 µM;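 active = inhibition above the campaign mean of all compounds plus 3 SD, cut at about 26% in these data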;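 note: competitive labeling of PME-1 active site by serine hydrolase directed probe; inhibitors block probe labeling so polarization falls and inhibition rises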
PAD4 FP inh: blocks human protein arginine deiminase 4; recombinant PAD4, RCA probe fluorescence polarization; inhibition, % at 6.36 µM; 330,000 compounds, 0.41% hits;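 active = percent inhibition above a cutoff equal to the mean of all tested compounds plus 3 SD, cut at about 15% in these data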
Target sequence (Q9UM07 whole entry, looked up): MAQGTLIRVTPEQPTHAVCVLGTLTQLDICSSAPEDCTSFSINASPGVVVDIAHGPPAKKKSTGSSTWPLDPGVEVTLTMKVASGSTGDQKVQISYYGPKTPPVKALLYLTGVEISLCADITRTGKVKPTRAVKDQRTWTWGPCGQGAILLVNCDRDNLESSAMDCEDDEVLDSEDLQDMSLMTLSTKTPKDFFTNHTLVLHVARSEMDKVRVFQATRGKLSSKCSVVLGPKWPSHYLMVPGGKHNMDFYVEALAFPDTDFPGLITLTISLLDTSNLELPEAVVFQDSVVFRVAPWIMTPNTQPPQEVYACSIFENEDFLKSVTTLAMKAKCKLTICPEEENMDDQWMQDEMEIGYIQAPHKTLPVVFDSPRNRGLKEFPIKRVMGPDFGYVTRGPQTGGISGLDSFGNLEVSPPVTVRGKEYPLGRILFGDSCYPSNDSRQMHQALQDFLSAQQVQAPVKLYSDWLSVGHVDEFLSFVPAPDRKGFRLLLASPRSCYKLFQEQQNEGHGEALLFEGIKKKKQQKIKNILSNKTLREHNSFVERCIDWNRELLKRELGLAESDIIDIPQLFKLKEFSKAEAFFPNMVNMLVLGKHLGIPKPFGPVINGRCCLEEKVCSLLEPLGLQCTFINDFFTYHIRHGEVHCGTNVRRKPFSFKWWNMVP
PAD4 FP conf: confirmation of human PAD4 inhibitors; shares compounds with PAD4 FP inh; recombinant PAD4, RCA probe fluorescence polarization; inhibition, % at 6.36 µM; 1,200 compounds, 28% hits; AID 488796;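 active = mean inhibition across replicates above the hit cutoff set by the earlier primary screen, cut at about 15% in these data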;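 note: inhibitors block active-site labeling by the probe so polarization falls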
BSA probe FL: BSA probe counter-screen for TCR-CD3 inhibitors. shares compounds with TCR-CD3 inh. TAMRA-labeled BSA probe fluorescence counterscreen. inhibition, % at 9.4 µM. 1,200 compounds, 10% hits; in the data active = inhibition above about 23%
TCR-CD3 conf: TCR-CD3 interaction inhibition, confirmation; shares compounds with TCR-CD3 inh; TAMRA-labeled TCR probe fluorescence binding assay; inhibition, % at 9.4 µM; 1,200 compounds, 48% hits; AID 652036
PRMT1 inh conf: PRMT1 (human) inhibition, FP confirmation; shares compounds with PRMT1 inh; recombinant His-PRMT1, activity-based probe fluorescence polarization; inhibition, % at 2.79 µM; 3,300 compounds, 42% hits; AID 687036;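 active = mean inhibition across replicates above the hit cutoff derived for the earlier primary screen, cut at about 22% in these data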
SIAE confirm: human SIAE inhibition, confirmation. shares compounds with SIAE inh. inhibition, % at 9.66 µM. 2,300 compounds, 13% hits. AID 1117263. SIAE FP-Rh activity-based probe, fluorescence polarization;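 active = mean inhibition of the replicates above the hit cutoff set in the primary screen, cut at about 17% in these data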;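 note: inhibitors lower polarization as more probe stays unbound to SIAE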
Hits are given with their value; – = inactive; · = not tested or not shown. Cut-off read from the data, not from the text of the source, unless noted: active = inhibition above about 19%; inactive = the rest.

SMILES	TCR-CD3 inh	SIAE inh	Fam108B inh	PRMT1 inh	PME-1 inh	PAD4 FP inh	PAD4 FP conf	BSA probe FL	TCR-CD3 conf	SIAE confirm	others
CCCC(=Nc1ccc(N)cc1)C1=C(O)C(C(=O)OC)C(C)(C)CC1=O (stereo not given)	67	35	–	–	34	67	–	–	–	–
O=C(CSc1ccc(Cl)cc1)Nc1ccc(N2CCN(c3ccccc3)CC2)c(F)c1	–	–	–	–	–	–	·	·	·	·
O=C(CCN1C(=O)/C(=C\c2ccccc2F)SC1=S)Nc1ccc(C(=O)O)c(O)c1	–	–	–	–	–	–	·	·	·	·
COc1cccc(N2C(=O)CC(Sc3nc(C)cc(C)n3)C2=O)c1 (stereo not given)	–	–	–	–	–	–	·	·	·	·
CC1CCC2(CC1)CCC2NCc1ccc(Cl)cc1 (stereo not given)	·	–	·	–	·	·	·	·	·	·
CCOc1ccccc1CNc1ccc(O)cc1	20.5	33.6	·	–	·	·	·	–	–	–
Cc1cc2nc3c(=O)[nH]c(=S)[nH]c3nc2cc1NC(=O)C(F)(F)F	70	21	–	165	–	41	39	–	–	–
Cc1cc2cc(CNC(=O)c3ccc(S(=O)(=O)N4CCCCC4)cc3)ccc2n1C	85	35	–	–	–	31	–	·	·	–
CCOc1ccc(N=Nc2c(=O)[nH]n3c(=O)cc(C)[nH]c23)cc1	–	–	–	–	–	–	·	·	·	·
O=C(N/N=C/c1c(O)n(-c2ccc(Cl)cn2)c(=O)c2ccccc12)C1CC1	23	–	–	–	–	–	·	–	26	·
O=C(NCCCN1CCN(Cc2ccccc2)CC1)c1nnc(Cc2c(F)cccc2Cl)o1	–	–	–	–	–	–	·	·	·	·
O=C1CCCC(O)=C1N=Nc1c(Cl)cc(Cl)cc1Cl	–	21	–	–	–	36	–	·	·	–
Oc1ccc(NCc2ccc(OCc3ccccc3)cc2)cc1	30	29	·	34	·	·	·	·	·	–	PRMT1 inh conf=–
C[C@H](NC(=O)[C@@H]1Cc2ccccc2CN1)C(=O)Nc1ccc2c(c1)OCO2	–	–	–	–	–	–	·	·	·	·
C=CCN1C(=O)[C@@H](CC(=O)NCCc2ccccc2OC)[C@]2(C(=O)OCC)CCCCC/C=C/12	·	–	·	–	·	·	·	·	·	·
CCC[C@H]1[C@@H](NC(=O)/C=C/c2ccccc2)CC[C@@]23CCCN2C(=O)CCC[C@@H]13	·	–	·	–	·	·	·	·	·	·
CC(C)(N[C@@H](Cc1c[nH]c2ccccc12)C(=O)NCC(c1ccccc1)c1ccccc1)C(=O)NC1CCCCC1	·	–	·	–	·	·	·	·	·	·
O=C(Nc1cccc2[nH]ncc12)NS(=O)(=O)c1ccccc1	58.4	47.6	–	–	–	–	·	34.6	26.8	–
COc1ccc(Br)cc1CNc1ccc(O)cc1	31	32	–	–	29	28	–	–	–	–
CC1(OC(=O)c2ccco2)C(=O)C=C2C=C(C3CC3)OC=C2C1=O (stereo not given)	57	24	–	–	–	20	–	56	37	–
O=[N+]([O-])c1cc(Br)c(O)c(C=Nc2ccc(N3CCOCC3)cc2)c1	49	29	–	–	–	54	–	·	·	–
CN1CCS/C1=C/C=C1/SC(=S)N(Cc2ccccc2)C1=O	–	22	–	–	–	49	–	·	·	22
Cc1cc2cc(CNS(=O)(=O)c3ccccc3)ccc2n1C	50	17	–	–	–	18	–	–	–	–
CCC[C@H]1[C@@H](N)CC[C@@]23CCCN2C(=O)CCC[C@@H]13	·	–	·	–	·	·	·	·	·	·
Cc1cc2c(c(=O)o1)C(c1ccc([N+](=O)[O-])o1)C(C#N)=C(N)O2 (stereo not given)	38	23	–	–	–	27	–	–	–	–
SMILES	TCR-CD3 inh	SIAE inh	Fam108B inh	PRMT1 inh	PME-1 inh	PAD4 FP inh	PAD4 FP conf	BSA probe FL	TCR-CD3 conf	SIAE confirm	others
Cc1ccc(-c2ccccc2NC(=O)CS(=O)CC(=O)Nc2ccc(C)c(Cl)c2)o1 (stereo not given)	85	45	–	52	45	113	–	–	–	–
Cc1nn(-c2cccc(Cl)c2)c2c1C(c1ccncc1)C(C#N)=C(N)O2 (stereo not given)	–	20	–	–	–	34	–	·	·	–
CN(C(=S)Nc1ccc(Oc2ccccc2)cc1)c1ccc(O)cc1	–	21	–	–	–	25	–	·	·	–
O=C(O)c1ccccc1NS(=O)(=O)c1cccc(-n2sc3ccccc3c2=O)c1	–	–	–	94	–	43	33	·	·	·	PRMT1 inh conf=93
COc1ccccc1/C=C/C(=O)NNC(=O)c1cc(C)oc1C	–	–	–	–	–	–	·	·	·	·
CC1(C)OC(C)(C)/C(=C/Nc2ccc(O)cc2)C1=O	33.0	32.6	–	–	–	–	·	–	–	–
COC(=O)[C@H](C(C)C)N(Cc1cn(CC2CCCCC2)nn1)S(=O)(=O)c1ccc(F)cc1Br	·	–	·	–	·	·	·	·	·	·
CCC(=O)Nc1ccc(NC(=S)NC(=O)/C=C/c2ccco2)cc1	–	–	–	–	–	–	·	·	·	·
Nc1nc2c(ncn2[C@@H]2O[C@H](C(=O)NCC(F)(F)F)[C@@H](O)[C@H]2O)c(=O)[nH]1	–	–	·	–	·	·	·	·	·	·
N[C@H](C(=O)N[C@@H](Cc1ccccc1)C(=O)N1CCC2CCN(S(=O)(=O)c3ccccc3)CC21)c1ccccc1 (stereo not given in full)	·	–	·	–	·	·	·	·	·	·
COc1ccc(-n2c(Cc3cccs3)nnc2SCC(=O)Nc2ccc(OCc3ccccc3)cc2)cc1	·	–	·	–	·	·	·	·	·	·
O=C(N/N=C/c1cc2c3c(c1O)CCCN3CCC2)c1ccccc1O	69.0	43.3	·	–	·	·	·	31.1	68.5	36.2
CN(CCO)C1CN(Cc2cn(Cc3ccccc3F)nn2)S(=O)(=O)C1 (stereo not given)	·	–	·	–	·	·	·	·	·	·
COc1cc(C(C[N+](=O)[O-])c2c(C)cc3ccccn23)ccc1O (stereo not given)	–	19	–	–	–	60	–	·	·	–
Cc1noc(NS(=O)(=O)c2ccc(NC(=O)CSc3nc4ccccc4s3)cc2)c1C	–	–	–	40	–	19	–	·	·	·	PRMT1 inh conf=37
CC/C(=C\C(=O)c1ccncc1)Nc1ccc(O)cc1	51	22	–	–	–	77	–	·	·	–
